# Compound activity from PubChem BioAssay.
# VP16 counter: VP16 counterscreen qHTS for inhibitors of ROR gamma transcriptional activity; 3.5% of 310,000 active; Potency, µM (series often up to 53.6 µM), inactives show at the top dose activity, negative = inhibition, hits mostly inhibitors; Drosophila S2 Gal4-VP16 UAS-luciferase, luminescence, 20 h; AID 2546, 2010;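 note: Gal4-VP16 expression switched on by copper sulfate through the metallothionein promoter; % is set by controls: 0 for no effect and ±100 for the full control effect; nearly all actives have a fitted effect of over 50% in size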
# MCF10A rereplic: A quantitative high throughput screen for small molecules that induce DNA re-replication in MCF 10a normal breast cells | AID 624296, 2012 | Potency, µM (highest dose often 46.1 µM), without a hit: top-dose activity, positive = re-replication, most hits filed as activators | 2.9% of 350,000 active | MCF 10A DNA re-replication, Hoechst nuclear intensity, 48 h; note: % of control where 0% means no effect; nearly all actives have a fitted effect of over 50% in size
# SW480 rerep: A quantitative high throughput screen for small molecules that induce DNA re-replication in SW480 colon adenocarcinoma cells; SW480 DNA re-replication, Hoechst DNA content imaging, 48 h; Potency, µM (highest dose often 46.1 µM), without a hit: top-dose re-replication activation, most hits filed as activators; 1.8% of 340,000 active; AID 624297, 2012; note: % of control where 0% means no effect; nearly all actives have a fitted effect of over 55% in size
#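 Cells (250 per well) received 23 nL compound or DMSO by pin tool and were kept 48 hr at 37 C, 5% CO2. Nuclei were then stained with Hoechst for 40 min and scanned for DNA content.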
# RORgamma inh: qHTS for inhibitors of ROR gamma transcriptional activity; Drosophila S2 Gal4-RORgamma UAS-luciferase reporter, 20 h; Potency, µM (highest dose often 53.6 µM), inactives show at the top dose activity change, negative = inhibition, hits mostly inhibitors; 5.4% of 310,000 active; AID 2551, 2010; note: % is set by controls: 0 for no effect and ±100 for the full control effect; nearly all actives have a fitted effect of over 60% in size
# Target sequence (P51450 whole entry, looked up, the tested form may be a part): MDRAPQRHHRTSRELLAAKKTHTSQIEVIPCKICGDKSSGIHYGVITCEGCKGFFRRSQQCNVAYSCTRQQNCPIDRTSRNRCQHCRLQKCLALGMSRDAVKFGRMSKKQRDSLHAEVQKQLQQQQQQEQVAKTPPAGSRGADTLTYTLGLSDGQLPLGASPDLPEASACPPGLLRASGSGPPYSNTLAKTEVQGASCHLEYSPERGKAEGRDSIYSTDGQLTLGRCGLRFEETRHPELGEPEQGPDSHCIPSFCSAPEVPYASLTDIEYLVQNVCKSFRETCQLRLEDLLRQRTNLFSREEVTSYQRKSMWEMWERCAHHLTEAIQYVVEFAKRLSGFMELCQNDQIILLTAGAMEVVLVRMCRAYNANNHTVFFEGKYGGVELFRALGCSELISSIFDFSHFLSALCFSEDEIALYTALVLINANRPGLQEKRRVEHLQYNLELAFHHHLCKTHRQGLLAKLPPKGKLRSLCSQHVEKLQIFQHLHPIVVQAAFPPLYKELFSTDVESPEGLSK
#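 Luciferase reporter read in Schneider cells carrying Gal4-RORγ (mouse) and UAS-Photinus luciferase; cells given compound 1 h before 700 uM copper sulfate induction, then incubated 20 h at ambient temperature.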
# KB-3-1 tox: qHTS assay for MDR1-selective chemotherapeutics: Primary screen using the parental adenocarcinoma cell KB-3-1. KB-3-1 viability, CellTiter-Glo ATP luminescence, 72 h. 1.4% of 400,000 active. Potency, µM (top dose mostly 46.1 µM), usual class: cytotoxic; note: % is set by controls: 0 for no effect and ±100 for the full control effect; nearly all actives have a fitted effect of over 60% in size
#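 KB-3-1 cells, DMEM (no phenol red) + 10% FBS; compound by pin transfer, 72 h, 37 °C. Readout: CellTiter-Glo luminescence after 10 min. Data normalized, curve-fitted.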
# KB-V1 cytotox: qHTS assay for MDR1-selective chemotherapeutics: Primary screen using the drug-selected MDR subline cells KB-V1. KB-V1 MDR cells viability, CellTiter-Glo, 72 h. Potency, µM (series often up to 46.1 µM), hits mostly cytotoxic. 3.4% of 400,000 active; note: % is set by controls: 0 for no effect and ±100 for the full control effect; nearly all actives have a fitted effect of over 60% in size
#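 Following 72 h at 37 degrees C with compound, KB-V1 cell viability was read by CellTiter-Glo luminescence, medium being phenol-red-free DMEM plus 10% FBS; concentration-response parameters came from normalized, curve-fitted qHTS data.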
# Numbers without * were called inactive; i = inactive; ? = inconclusive; / = no result shown; [ ] = another dose, or the depositor's remark. Rows were chosen to be rich in hits. Some 10% of all compounds tested hit in one or more screens of this group. Calls come from the whole dose curve; as a rule, active = well fitted curve in the direction sought with a large enough effect; inconclusive = small, poorly fitted or top-dose-only effect, or another doubt; inactive = no such curve, though single readings can be large; an effect the other way counts as inactive or inconclusive. Potency is the fitted concentration of half-maximal effect.
SMILES,VP16 counter,MCF10A rereplic,SW480 rerep,RORgamma inh,KB-3-1 tox,KB-V1 cytotox
Cc1ccc2occ(/C=N/NC(=O)c3ccccc3O)c(=O)c2c1,0%,3%,18µM*,-23%,?,i
O=S(=O)(NCc1ccccn1)C(F)(F)F,?,11%,3%,1.4µM*,i,i
N#C/C(=N\Nc1ccccc1Cl)C(=O)c1ccccc1,-13%,14%,-2%,?,15µM*,?
COc1cc2nc(SCC(=O)NCc3ccco3)n(Cc3ccc(Cl)cc3)c(=O)c2cc1OC,-5%,15µM*,18µM*,-39%,10µM*,?
NC(=O)c1ccc(NC(=O)C2CCN(S(=O)(=O)Cc3ccccc3)CC2)cc1,/,/,/,/,i,i
Cc1cc(C)n(-c2nc3cc(Cl)c(Cl)cc3nc2Nc2ccc(F)cc2C)n1,/,/,/,/,i,?
COc1cccc(C(=O)NC(=S)Nc2ccc(N(C)C)cc2)c1,?,7%,3%,3.5µM*,i,?
Cc1nn(-c2ccccc2)c(Cl)c1/C=N/Nc1nc2ccccc2n1C,3.5µM*,?,?,1.1µM*,i,i
O=S(=O)(N/N=C1/CC(c2ccccc2)Oc2ccccc21)c1ccc(Br)cc1 (stereo not drawn),-24%,10µM*,?,?,18µM*,23µM*
COc1ccc(-c2nc(C)c(CCNS(=O)(=O)c3ccc(F)cc3)s2)cc1OC,/,/,/,/,?,9.2µM*
Cc1cc(NC(=O)COC(=O)c2ccc(S(=O)(=O)N3CCCc4ccccc43)cc2)no1,-6%,9.2µM*,15µM*,-1%,15µM*,?
CN(c1ccccc1)c1ccc(/C=C/[N+](=O)[O-])cc1,?,7.3µM*,21µM*,?,?,i
C/C(=N\NC(=S)NC1CCCCC1)c1ccc(C#N)cc1,2µM*,1%,-3%,2.2µM*,i,i
COc1ccc(NC(=O)CC2C(=O)N(c3cccc(OC)c3)C(=O)N2CCC2=CCCCC2)cc1 (stereo not drawn),/,/,/,/,?,i
COc1ccc(C2CC(c3ccccc3)Oc3cc(C)cc(C)c32)cc1 (stereo not drawn),1%,/,/,-19%,/,/
COc1cc(C2CC(=O)N(Cc3ccc(F)cc3)c3ccccc3S2)cc(OC)c1OC (stereo not drawn),/,/,/,/,?,12µM*
Oc1ccccc1-c1cc(-c2ccccc2Cl)[nH]n1,?,?,-2%,4.5µM*,i,21µM*
COc1ccc(N2Cc3cccc(C(=O)Nc4ccc(C(C)C)cc4)c3C2=O)cc1,/,/,/,/,i,i
CCNC(=S)NS(=O)(=O)c1ccccc1,-3%,-4%,-10%,?,i,i
Cc1cc(C(=O)c2ccc(Cl)cc2)c(NC(=O)CCl)s1,?,21µM*,?,10µM*,?,?
COc1cc2c(cc1NC(=O)c1cccc(S(=O)(=O)N(C)C)c1)oc1ccccc12,0%,?,?,-2%,i,10µM*
O=C(O)c1ccc(CN2C(=O)c3ccc(C(=O)O)cc3C2=O)cc1,0%,-8%,-9%,-18%,i,i
COc1ccc(CNC(=O)Cc2nn(C)c(=O)c3ccccc23)cc1,8.9µM*,18%,-5%,?,?,i
